# According to the supplement of paper PMC3342239:
# Counter-ions that a name gives are not always drawn.
# Test system: Saccharomyces cerevisiae
# Experiment: fraction of cells in G1 phase (DNA content, flow cytometry); higher = more cells with unreplicated DNA (G1 delay)
# Settings: temperature: 30 C; YPD; BY4741 PDR5+ SNQ2+; drug added to: actively dividing cells; 4.33 h
# Protocol: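 S. cerevisiae cultures in YPD at 30°C were treated with each drug of the Enzo FDA-approved library at 20 µg/ml (final µM given per drug). Cells were fixed after 6–7 h (S1) or 6 h (S2), or after 4.33 h for BY4741 (S3), then stained with SYTOX Green. %G1 is the Dean-Jett-Fox G1 peak area divided by the G1+G2/M peak areas, written as a fraction and averaged over at least two independent experiments. DMSO reference: mean ~0.49; >0.60 is called High G1 and <0.3876 Low G1. Scale: lower means mitotic delay.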
row,Structure (SMILES),fraction of cells in G1 phase
1,C[C@@H]1CC[C@H]2[C@@H](C)C(=O)O[C@@H]3O[C@@]4(C)CC[C@@H]1[C@]32OO4 [Artemisinin] (70.8367 µM),0.5
2,CC1C=CC=CCCC=CC=CC=CC=CC(OC2OC(C)C(O)C(N)C2O)CC2OC(O)(CC(O)C(O)CCC(O)CC(O)CC(O)CC(=O)OC(C)C(C)C1O)CC(O)C2C(=O)O (stereo unspecified) [Nystatin] (21.5955 µM),0.549
3,C[C@]12CC[C@H](O)CC1=CC[C@@H]1[C@@H]2CC[C@]2(C)C(=O)CC[C@@H]12 [Dehydroepiandrosterone] (69.34 µM),0.501
4,C#C[C@]1(O)CC[C@H]2[C@@H]3CCC4=CC(=O)CCC4=C3C=C[C@@]21CC [Gestrinone] (64.8457 µM),0.423
5,CCCCC(C#N)(Cn1cncn1)c1ccc(Cl)cc1 (stereo unspecified) [Myclobutanil] (69.2563 µM),0.536

# Same assay, conditions: temperature: 30 C; YPD; JTY2953 pdr5 snq2 (sensitized); drug added to: actively dividing cells; 6 h
row,Structure (SMILES),fraction of cells in G1 phase
1,C[C@@H]1CC[C@H]2[C@@H](C)C(=O)O[C@@H]3O[C@@]4(C)CC[C@@H]1[C@]32OO4 [Artemisinin] (70.8367 µM),0.691
2,C[C@]12Cc3c[nH]nc3C[C@@H]1CC[C@@H]1[C@@H]2CC[C@@]2(C)[C@H]1CC[C@]2(C)O [Stanozolol] (60.8824 µM),0.497
3,CC1C=CC=CCCC=CC=CC=CC=CC(OC2OC(C)C(O)C(N)C2O)CC2OC(O)(CC(O)C(O)CCC(O)CC(O)CC(O)CC(=O)OC(C)C(C)C1O)CC(O)C2C(=O)O (stereo unspecified) [Nystatin] (21.5955 µM),0.699
4,C[C@]12CC[C@H](O)CC1=CC[C@@H]1[C@@H]2CC[C@]2(C)C(=O)CC[C@@H]12 [Dehydroepiandrosterone] (69.34 µM),0.719
5,C#C[C@]1(O)CC[C@H]2[C@@H]3CCC4=CC(=O)CCC4=C3C=C[C@@]21CC [Gestrinone] (64.8457 µM),0.736
6,CCCCC(C#N)(Cn1cncn1)c1ccc(Cl)cc1 (stereo unspecified) [Myclobutanil] (69.2563 µM),0.766

# Same assay, conditions: temperature: 30 C; YPD; JTY2953 pdr5 snq2 (sensitized); drug added to: cultures diluted from stationary phase; 6-7 h
row,Structure (SMILES),fraction of cells in G1 phase
1,Cc1cccc(C)c1NC1=NCCCS1 [Xylazine HCl] (90.7693 µM),0.506
2,CNC(=O)Oc1ccc2c(c1)[C@]1(C)CCN(C)[C@@H]1N2C [Physostigmine sulfate] (72.6339 µM),0.472
3,N[C@@H](Cc1ccc(N(CCCl)CCCl)cc1)C(=O)O [Melphalan] (65.5294 µM),0.45
4,COc1ccc2c(c1)[nH]c1c(C)nccc12 [Harmine] (94.227 µM),0.474
5,C=CCN1CC[C@]23c4c5ccc(O)c4O[C@H]2C(=O)CC[C@@]3(O)[C@H]1C5 [Naloxone HCl] (61.0904 µM),0.488
6,CC(NC(C)(C)C)C(=O)c1cccc(Cl)c1 (stereo unspecified) [Amfebutamone] (83.4211 µM),0.502
7,CCC1(c2ccc(N)cc2)CCC(=O)NC1=O (racemic) [Dl-aminoglutethimide] (86.1012 µM),0.476
8,CC(N)C(O)c1ccccc1 (stereo unspecified) [Phenylpropanolamine] (132.266 µM),0.466
9,COc1ccc(C(=O)N2CCCC2=O)cc1 [Aniracetam] (91.2233 µM),0.483
10,O=C1CCCN1CC#CCN1CCCC1 [Oxotremorine sesquifumarate] (96.9509 µM),0.542
11,C=C1C[C@@H]2[C@H](CC[C@]3(C)C(=O)CC[C@@H]23)[C@@]2(C)C=CC(=O)C=C12 [Exemestane] (67.4764 µM),0.567
12,Oc1ccc2c3c1O[C@H]1[C@@H](O)CC[C@@]4(O)[C@@H](C2)N(CC2CCC2)CC[C@]314 [Nalbuphine HCl] (55.9513 µM),0.469
13,CC(C)(C)NCC(O)c1cc(Cl)c(N)c(Cl)c1 (stereo unspecified) [Clenbuterol] (72.1511 µM),0.498
14,NCC1(CC(=O)O)CCCCC1 [Gabapentin] (116.794 µM),0.543
15,C[C@@H]1CC[C@H]2[C@@H](C)C(=O)O[C@@H]3O[C@@]4(C)CC[C@@H]1[C@]32OO4 [Artemisinin] (70.8367 µM),0.613
16,CN(C)[C@@H]1C(=O)C(C(N)=O)=C(O)[C@@]2(O)C(=O)C3=C(O)c4c(O)cccc4[C@@](C)(O)[C@H]3C[C@@H]12 [Tetracycline] (44.9999 µM),0.471
17,C[C@]12Cc3c[nH]nc3C[C@@H]1CC[C@@H]1[C@@H]2CC[C@@]2(C)[C@H]1CC[C@]2(C)O [Stanozolol] (60.8824 µM),0.801
18,CC(C)c1cccc(C(C)C)c1O [Propofol] (112.185 µM),0.511
19,O=C([O-])Cc1ccccc1.[Na+] [Sodium phenylacetate] (126.475 µM),0.487
20,CN(C)C(=O)Oc1cccc([N+](C)(C)C)c1 [Neostigmine Br] (89.5666 µM),0.485
21,CC(=O)O[C@H]1C[C@@H]2CC[C@@H]3[C@H](CCC4(C)[C@H]3C[C@H]([N+]3(C)CCCCC3)[C@@H]4OC(C)=O)C2(C)C[C@@H]1[N+]1(C)CCCCC1 (stereo partly specified) [Pancuronium Br] (34.9114 µM),0.487
22,C#C[C@]1(O)CC[C@H]2[C@@H]3CCC4=CC(=O)CC[C@]4(C)[C@H]3CC[C@@]21C [Ethisterone] (64.009 µM),0.462
23,CC(O)(CS(=O)(=O)c1ccc(F)cc1)C(=O)Nc1ccc(C#N)c(C(F)(F)F)c1 (stereo unspecified) [Bicalutamide] (46.4705 µM),0.493
24,C=CCN1CC[C@]23CCCC[C@H]2[C@H]1Cc1ccc(O)cc13 [Levallorphan tartrate] (70.5673 µM),0.476
25,CC1C=CC=CCCC=CC=CC=CC=CC(OC2OC(C)C(O)C(N)C2O)CC2OC(O)(CC(O)C(O)CCC(O)CC(O)CC(O)CC(=O)OC(C)C(C)C1O)CC(O)C2C(=O)O (stereo unspecified) [Nystatin] (21.5955 µM),0.665
26,CN(C)C(=O)Oc1cc(OC(=O)N(C)C)cc(C(O)CNC(C)(C)C)c1 (stereo unspecified) [Bambuterol] (54.4293 µM),0.518
27,CC(C)C[C@H]1C(=O)N2CCC[C@H]2[C@]2(O)O[C@](NC(=O)[C@@H]3C=C4c5cccc6[nH]c(Br)c(c56)C[C@H]4N(C)C3)(C(C)C)C(=O)N12 [Bromocriptine mesylate] (30.5525 µM),0.529
28,C[C@]12CC[C@H](O)CC1=CC[C@@H]1[C@@H]2CC[C@]2(C)C(=O)CC[C@@H]12 [Dehydroepiandrosterone] (69.34 µM),0.633
29,C#C[C@]1(O)CC[C@H]2[C@@H]3CCC4=CC(=O)CCC4=C3C=C[C@@]21CC [Gestrinone] (64.8457 µM),0.609
30,CCCCC(C#N)(Cn1cncn1)c1ccc(Cl)cc1 (stereo unspecified) [Myclobutanil] (69.2563 µM),0.667
